Experimental data: PubChem BioAssay (Tox21)
Values joined by “and” are separate entries in the source; they are usually repeats but may differ in a detail not shown here. Identical values can stand only once. Inconclusive results are not listed. Entries that show only a call come without a potency. More than one record can exist for a structure, and the calls need not agree. Active and inactive are the calls of the source. The call rests on the fitted dose curve; in most records, active means well fitted curve in the direction sought with a large enough effect in the repeat runs; inconclusive means weak or mixed curves; inactive means no such curve, though single readings can be large; an effect the other way counts as inactive or inconclusive.

Legend:
[1] = biological target: Cytochrome P450 2C19 (Homo sapiens) (UniProt P33261); test: Cytochrome P450 Family 2 Subfamily C Member 19 (CYP2C19) small molecule antagonists: luciferase reporter qHTS assay (AID 1671197); further: nearly all actives have a fitted effect of over 65% in size; on activity change, negative = inhibition: series mostly up to about 120 µM
Outline: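 P450-Glo CYP2C19 screening system; proluciferin substrate; DMSO compound stocks; 10 min RT preincubation; NADPH regeneration, 1 h at 37C; luciferin detection reagent, 20 min RT; luminescence as RLU.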

[2] = biological target: Cytochrome P450 2C9 (Homo sapiens) (UniProt P11712); test: Cytochrome P450 Family 2 Subfamily C Member 9 (CYP2C9) small molecule antagonists: luciferase reporter qHTS assay (AID 1671198); further: nearly all actives have a fitted effect of over 50% in size; on activity change, negative = inhibition: series mostly up to about 120 µM
Outline: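 P450-Glo proluciferin substrate with CYP2C9 enzyme; 10 min RT preincubation, then NADPH regeneration 1 h at 37C; luciferin detection reagent 20 min RT, luminescence in relative luminescence units.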

[3] = biological target: Cytochrome P450 1A2 (Homo sapiens) (UniProt P05177); test: Cytochrome P450 Family 1 Subfamily A Member 2 (CYP1A2) small molecule antagonists: luciferase reporter qHTS assay (AID 1671199); further: nearly all actives have a fitted effect of over 50% in size; on activity change, negative = inhibition: series mostly up to about 120 µM
Outline: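 Human CYP1A2 activity measured with a P450-Glo proluciferin substrate; compounds in DMSO preincubated 10 min at room temperature with enzyme-substrate mix, then NADPH regeneration system added for 1 h. Luciferin detection reagent, 20 min, luminescence read.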

[4] = biological target: Voltage-gated inwardly rectifying potassium channel KCNH2 (Homo sapiens) (UniProt Q12809); test: Human Ether-a-go-go-Related Gene (hERG) channel small molecule antagonists: fluorescence cell-based qHTS assay (AID 1671200); further: nearly all actives have a fitted effect of over 50% in size;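 on activity change, negative = inhibition: hERG-expressing U2OS cells given a thallium stimulus after FluxOR II dye loading; series mostly up to about 77 µM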
Outline: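 In this thallium-flux screen, overnight-cultured U2OS cells bearing the channel are dye-loaded in darkness for an hour, rested 10 min at room temperature, and then monitored kinetically at 480/540 nm for two minutes post-stimulus.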

[5] = biological target: Cytochrome P450 3A4 (Homo sapiens) (UniProt P08684); test: Cytochrome P450 Family 3 Subfamily A Member 4 (CYP3A4) small molecule antagonists: luciferase reporter qHTS assay (AID 1671201); further: nearly all actives have a fitted effect of over 50% in size; on activity change, negative = inhibition: series mostly up to about 120 µM
Outline: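 CYP3A4 activity was followed with a P450-Glo proluciferin substrate. Test compounds in DMSO were preincubated 10 min; NADPH regeneration then ran 1 h, and light output was read 20 min after detection reagent.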
Potency means the concentration at half of the fitted maximal effect.

Sequence of Cytochrome P450 2C9 (Homo sapiens) (P11712 whole entry, looked up): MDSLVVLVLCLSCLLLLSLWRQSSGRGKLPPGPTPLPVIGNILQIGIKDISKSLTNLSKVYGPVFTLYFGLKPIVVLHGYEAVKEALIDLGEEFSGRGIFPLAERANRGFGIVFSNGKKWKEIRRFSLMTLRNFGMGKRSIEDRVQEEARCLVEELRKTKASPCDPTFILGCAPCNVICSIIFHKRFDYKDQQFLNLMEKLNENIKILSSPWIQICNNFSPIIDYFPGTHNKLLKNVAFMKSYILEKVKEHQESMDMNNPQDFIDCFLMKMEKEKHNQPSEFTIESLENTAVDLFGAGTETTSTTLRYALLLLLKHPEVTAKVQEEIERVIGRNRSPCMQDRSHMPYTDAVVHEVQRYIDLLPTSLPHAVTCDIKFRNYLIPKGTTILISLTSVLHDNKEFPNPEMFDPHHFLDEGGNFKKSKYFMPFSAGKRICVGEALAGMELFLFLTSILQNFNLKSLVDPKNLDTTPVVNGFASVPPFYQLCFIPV
Sequence of Cytochrome P450 2C19 (Homo sapiens) (P33261 whole entry, looked up): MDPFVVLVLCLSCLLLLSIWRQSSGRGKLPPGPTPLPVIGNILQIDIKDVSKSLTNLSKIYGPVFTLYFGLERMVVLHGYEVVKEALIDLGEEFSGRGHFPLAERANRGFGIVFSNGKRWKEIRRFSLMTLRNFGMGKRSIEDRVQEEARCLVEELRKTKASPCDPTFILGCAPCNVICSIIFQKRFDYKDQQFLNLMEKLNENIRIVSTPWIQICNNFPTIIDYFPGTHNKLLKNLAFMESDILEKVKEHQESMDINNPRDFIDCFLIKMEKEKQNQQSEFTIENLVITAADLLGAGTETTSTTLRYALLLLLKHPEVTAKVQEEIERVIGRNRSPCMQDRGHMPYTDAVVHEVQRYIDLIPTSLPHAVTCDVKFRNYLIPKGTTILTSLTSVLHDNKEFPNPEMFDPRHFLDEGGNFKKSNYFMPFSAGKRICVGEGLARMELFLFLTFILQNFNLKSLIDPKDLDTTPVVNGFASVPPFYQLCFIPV
Sequence of Voltage-gated inwardly rectifying potassium channel KCNH2 (Homo sapiens) (Q12809 whole entry, looked up): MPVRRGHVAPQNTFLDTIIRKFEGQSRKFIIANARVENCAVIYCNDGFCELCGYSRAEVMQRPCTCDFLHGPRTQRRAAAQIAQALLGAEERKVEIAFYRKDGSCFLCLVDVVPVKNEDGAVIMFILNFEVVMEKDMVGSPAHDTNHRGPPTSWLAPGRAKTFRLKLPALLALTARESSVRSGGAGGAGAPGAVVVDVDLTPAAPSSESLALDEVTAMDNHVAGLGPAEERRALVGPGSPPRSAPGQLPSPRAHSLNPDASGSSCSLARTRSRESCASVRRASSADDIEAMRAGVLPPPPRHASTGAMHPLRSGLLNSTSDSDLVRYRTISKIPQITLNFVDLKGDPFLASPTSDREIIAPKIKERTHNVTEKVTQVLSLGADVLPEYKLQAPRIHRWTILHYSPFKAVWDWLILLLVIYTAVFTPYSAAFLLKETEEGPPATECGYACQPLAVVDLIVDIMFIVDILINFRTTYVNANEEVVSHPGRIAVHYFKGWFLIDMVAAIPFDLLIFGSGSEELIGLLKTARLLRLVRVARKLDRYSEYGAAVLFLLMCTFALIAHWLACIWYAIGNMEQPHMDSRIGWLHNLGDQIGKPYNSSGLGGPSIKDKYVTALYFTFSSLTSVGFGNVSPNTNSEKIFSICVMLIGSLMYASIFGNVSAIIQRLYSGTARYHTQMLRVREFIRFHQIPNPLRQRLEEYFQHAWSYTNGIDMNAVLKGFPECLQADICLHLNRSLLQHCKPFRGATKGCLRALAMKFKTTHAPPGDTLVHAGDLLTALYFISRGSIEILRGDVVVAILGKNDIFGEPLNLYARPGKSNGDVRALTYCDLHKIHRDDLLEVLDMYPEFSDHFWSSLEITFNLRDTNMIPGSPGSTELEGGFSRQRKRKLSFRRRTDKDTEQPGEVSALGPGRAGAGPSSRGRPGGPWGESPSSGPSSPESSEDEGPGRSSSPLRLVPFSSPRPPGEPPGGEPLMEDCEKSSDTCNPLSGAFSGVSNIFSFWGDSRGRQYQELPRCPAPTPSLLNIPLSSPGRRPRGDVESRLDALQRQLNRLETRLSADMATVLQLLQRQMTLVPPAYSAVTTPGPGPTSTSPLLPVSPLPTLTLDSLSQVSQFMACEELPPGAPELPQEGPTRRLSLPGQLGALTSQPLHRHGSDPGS
Sequence of Cytochrome P450 1A2 (Homo sapiens) (P05177 whole entry, looked up): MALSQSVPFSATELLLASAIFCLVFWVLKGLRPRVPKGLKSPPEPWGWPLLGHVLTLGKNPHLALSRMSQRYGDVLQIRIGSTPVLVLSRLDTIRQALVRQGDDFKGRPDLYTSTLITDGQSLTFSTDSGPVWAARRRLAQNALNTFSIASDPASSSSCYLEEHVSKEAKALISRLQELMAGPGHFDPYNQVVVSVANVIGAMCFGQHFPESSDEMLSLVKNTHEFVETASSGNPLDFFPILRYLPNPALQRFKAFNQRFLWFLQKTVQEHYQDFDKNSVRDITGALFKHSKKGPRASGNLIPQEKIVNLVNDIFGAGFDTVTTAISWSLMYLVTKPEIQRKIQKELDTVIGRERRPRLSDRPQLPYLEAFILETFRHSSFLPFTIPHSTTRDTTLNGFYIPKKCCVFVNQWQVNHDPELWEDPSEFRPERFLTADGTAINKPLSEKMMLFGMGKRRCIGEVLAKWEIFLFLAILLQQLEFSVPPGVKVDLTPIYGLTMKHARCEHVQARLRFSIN
Sequence of Cytochrome P450 3A4 (Homo sapiens) (P08684 whole entry, looked up): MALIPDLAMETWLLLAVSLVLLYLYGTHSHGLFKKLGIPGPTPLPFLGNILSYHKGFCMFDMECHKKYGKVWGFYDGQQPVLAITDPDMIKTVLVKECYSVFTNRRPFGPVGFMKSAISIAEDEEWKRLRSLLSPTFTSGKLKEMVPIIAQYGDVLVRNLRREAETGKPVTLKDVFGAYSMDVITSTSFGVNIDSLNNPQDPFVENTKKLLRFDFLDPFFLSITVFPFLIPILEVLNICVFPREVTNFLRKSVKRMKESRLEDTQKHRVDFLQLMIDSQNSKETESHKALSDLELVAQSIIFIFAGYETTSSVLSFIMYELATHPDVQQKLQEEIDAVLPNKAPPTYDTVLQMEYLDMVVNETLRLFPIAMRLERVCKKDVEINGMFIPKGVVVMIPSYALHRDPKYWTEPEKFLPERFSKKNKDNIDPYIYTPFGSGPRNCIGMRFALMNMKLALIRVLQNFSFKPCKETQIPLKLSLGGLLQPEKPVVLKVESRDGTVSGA

SMILES	Potency [1]	Potency [2]	Potency [3]	Potency [4]	Potency [5]	activity change, negative = inhibition [1]	activity change, negative = inhibition [3]
COC(=O)Nc1nc2ccc(S(=O)c3ccccc3)cc2[nH]1 (stereo not drawn)	79.6 µM (active) and inactive	inactive	28.2 µM (active) and 17.4 µM (active)	inactive	inactive		
O=C(COc1ccc(Cl)cc1)N1CCN(Cc2ccc3c(c2)OCO3)CC1	17.8 µM (active) and 17.4 µM (active)	28.3 µM (active) and 13.8 µM (active)	28.3 µM (active) and 17.4 µM (active)	19.5 µM (active) and 8.49 µM (active)			
C[C@]12CCC(=O)C=C1CC[C@@H]1[C@@H]2C(=O)C[C@@]2(C)[C@H]1CC[C@]2(O)C(=O)CO	25.2 µM (active)	inactive	inactive	inactive	inactive		
Cc1cccc(N(C)C(=S)Oc2ccc3ccccc3c2)c1	1.26 µM (active) and 977 nM (active)	8.94 µM (active) and 6.92 µM (active)	10 µM (active) and 9.77 µM (active)				
OC1CCCCCCCCCCC1	inactive	inactive	25.2 µM (active)	inactive			
CCC(C)CO (stereo not drawn)	35.1 µM (active) and inactive	inactive	inactive	inactive	inactive		
C[Si](C)(C)O[Si](C)(C)C	inactive	inactive	inactive	inactive	inactive		
CCOCCOCCO	36.6 µM (active) and inactive	inactive	inactive	inactive	inactive		
O=C(Nc1ccc([N+](=O)[O-])cc1Cl)c1cc(Cl)ccc1O		25.2 µM (active)	20 µM (active)	inactive		-2.19% [at 23.6 µM] (inactive)	-15.9% [at 23.6 µM] (inactive)
Nc1ccc(Cl)cc1Cl	inactive	inactive	31.4 µM (active) and 39.9 µM (active)	inactive			
NC=O	inactive	inactive	inactive	inactive	inactive		
CC(=O)O[C@]1(C(C)=O)CC[C@H]2[C@@H]3C=C(Cl)C4=CC(=O)[C@@H]5C[C@@H]5[C@]4(C)[C@H]3CC[C@@]21C	inactive and 39.9 µM (active)	15.9 µM (active) and 31.7 µM (active) and 13.8 µM (active)	inactive	inactive	inactive		
c1ccc2sc(SSN3CCOCC3)nc2c1	17.8 µM (active)	15.9 µM (active) and 11.2 µM (active)	20 µM (active) and 22.4 µM (active)	inactive	inactive		
O=C(OCc1ccccc1)c1ccccc1O	5.6 µM (active) and 17.8 µM (active)	35.6 µM (active)	31.5 µM (active) and 28.3 µM (active)	inactive	inactive		
COc1ccccc1/C=C/C=O	39.9 µM (active)	inactive	29 µM (active) and 25.2 µM (active)	inactive	inactive		
c1cc(-c2ccncc2)ccn1	35.9 µM (active)	40.3 µM (active) and 35.6 µM (active)	40.3 µM (active) and 35.6 µM (active)	inactive	inactive		
CC1=CCC(C(C)(C)O)CC1 (stereo not drawn)	inactive	inactive	inactive	inactive	inactive		
CCCCOCCOCCO	inactive	inactive	inactive	inactive	inactive		
Cc1cccc(C(=O)O)c1	inactive	inactive	inactive	inactive	inactive		
O=C(c1ccccc1)c1ccccc1O	3.65 µM (active) and 22.4 µM (active)	40.9 µM (active) and 63.3 µM (active)	11.5 µM (active) and 15.9 µM (active)	inactive	inactive		
CC(=O)CC/C=C(\C)CCC=C(C)C	inactive and 39.9 µM (active)	inactive and 35.6 µM (active)	inactive and 39.9 µM (active)	inactive	inactive and 17.8 µM (active)		
C=C(C)C(=O)OCCOC(=O)C(=C)C	inactive	inactive	inactive and 35.6 µM (active)	inactive	inactive		
CC(C(=O)O)c1cccc(C(=O)c2ccccc2)c1 (stereo not drawn)	39.9 µM (active)	31.7 µM (active) and 30.9 µM (active)	inactive and 24.5 µM (active)	inactive	inactive		
NNc1ccc(C(=O)O)cc1	32.1 µM (active) and 40.3 µM (active)	10.2 µM (active)	32.1 µM (active) and 32 µM (active)	inactive	inactive		
CCCCC(CC)COP(=O)(OCC(CC)CCCC)OCC(CC)CCCC (stereo not drawn)	inactive and 71 µM (active)	inactive	inactive	inactive	inactive and 5.64 µM (active)		

SMILES	Potency [1]	Potency [2]	Potency [3]	Potency [4]	Potency [5]	activity change, negative = inhibition [1]	activity change, negative = inhibition [3]
CCCCC(CC)COC(=O)c1ccc(N(C)C)cc1 (stereo not drawn)	40.1 µM (active) and 20 µM (active) and 6.92 µM (active)	31.9 µM (active) and 17.8 µM (active) and 15.5 µM (active)	12.7 µM (active) and 7.1 µM (active) and 4.56 µM (active)	inactive	inactive		
c1ccc2c(c1)c1cccc3ccc4cccc2c4c31	88.8 µM (active) and inactive	inactive	112 nM (active) and 20 nM (active)	inactive	inactive		
CC1=CC2C3CC(C=C3C)C2C1 (stereo not drawn)	inactive and 39.9 µM (active)	inactive	inactive	inactive	inactive and 12.6 µM (active)		
O=Cc1ccccc1O	inactive	inactive	inactive	inactive	inactive		
CN1C(C(=O)Nc2ccccn2)=C(O)c2ccccc2S1(=O)=O	inactive	12.7 µM (active) and 13.8 µM (active)	inactive	inactive	inactive		
O=C(O)c1ccccc1Nc1cccc(C(F)(F)F)c1	inactive	63.3 µM (active)	35.6 µM (active)	inactive	inactive		
O=CCc1ccccc1	19.9 µM (active) and 5.64 µM (active)	25 µM (active) and 5.03 µM (active)	39.9 µM (active)	inactive	inactive		
Nc1ncnc2nc[nH]c12	inactive	inactive	inactive	inactive	inactive		
Clc1nc(Cl)c(Cl)c(Cl)c1Cl	31.9 µM (active)	inactive	inactive	inactive	inactive		
O=CCCCC=O	inactive	inactive	inactive	inactive	inactive		
Nc1ccc(Nc2ccccc2)cc1	24.9 µM (active) and 10 µM (active) and 12.6 µM (active)	15.7 µM (active) and 25.2 µM (active) and 10 µM (active)	35.2 µM (active) and 35.6 µM (active) and 31.7 µM (active)	inactive	5.58 µM (active) and 11.3 µM (active) and 7.96 µM (active)		
CCCCCCCCCC(=O)OC	inactive	inactive	inactive	inactive	inactive		
O=C(/C=C/c1ccccc1)OCc1ccccc1	17.8 µM (active) and 9.77 µM (active)	17.8 µM (active) and 13.8 µM (active)	11.2 µM (active) and 6.92 µM (active)		inactive		
COc1c(Cl)c(Cl)c(Cl)c(Cl)c1Cl	inactive	inactive	28.4 µM (active) and 5.03 µM (active)	inactive	inactive		
CC(=O)c1ccccn1	20.2 µM (active) and inactive	inactive	64 µM (active) and inactive	inactive	inactive		
CN(C)CCC=C1c2ccccc2CCc2ccccc21	7.97 µM (active) and 31.7 µM (active)	inactive	inactive		inactive		
CC(C)OC(=O)C(C)(C)Oc1ccc(C(=O)c2ccc(Cl)cc2)cc1	8.94 µM (active) and 5.49 µM (active)	3.56 µM (active) and 1.74 µM (active)	35.6 µM (active)	27.5 µM (active) and 8.49 µM (active)	inactive		
CCCCC(CC)COCC1CO1 (stereo not drawn)	inactive	inactive	inactive	inactive	inactive		
COc1ccc(C(=O)CC(=O)c2ccc(C(C)(C)C)cc2)cc1	8.57 µM (active) and inactive	21.5 µM (active)	34.1 µM (active)	inactive	inactive		
CC(C)Oc1ccc2c(=O)c(-c3ccccc3)coc2c1	inactive	17.4 µM (active) and 27.5 µM (active)	12.3 µM (active) and 6.45 µM (active)	inactive	inactive		
O=C1OC2(c3cc(Br)c(O)c(Br)c3Oc3c2cc(Br)c(O)c3Br)c2c(Cl)c(Cl)c(Cl)c(Cl)c21	38.4 µM (active)	10 µM (active) and 17.2 µM (active)	12.6 µM (active)	inactive	71.1 µM (active) and inactive		
CCC(C)(O)CCCC(C)C (stereo not drawn)	inactive	inactive	inactive	inactive	inactive		
CCCCNS(=O)(=O)c1ccccc1	7.01 µM (active) and 17.8 µM (active)	35.1 µM (active) and 35.6 µM (active)	inactive	inactive	inactive		
OCCO	inactive	inactive	inactive	inactive	inactive		
CCOC(=O)C(C#N)=C(c1ccccc1)c1ccccc1	5.64 µM (active) and 4.9 µM (active)	5.03 µM (active) and 4.9 µM (active)	3.56 µM (active) and 1.62 µM (active)	inactive	inactive		
